# Screening results as filed in PubChem BioAssay.
# The list is not random: actives were taken first. Their share in the collection is about 4.1%.
# Shn3 inh set2: reduction of Shn3 3'UTR firefly luciferase signal, primary screen, Schnurri-3 inhibitor project, cell-based, Clone20 osteoblasts, set 2 | Clone20 osteoblast Shn3 3'UTR firefly luciferase, 24 h | inhibition, % at 12.5 µM | 0.52% of 360,000 active | AID 588674, 2011;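 active means mean inhibition of at least 75% with every replicate also reaching 75%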;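 further: 0% = median of neutral control wells and 100% = pilot-screen positive control compound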
# TROY signal inh: inhibitors of TROY-driven NF-kB signaling, primary screen, Q293 LMP1-TROYcd cells, NF-kB luciferase, uHTS | Q293 LMP1-TROYcd NF-kB luciferase reporter, 4 h | inhibition, % at 10 µM | 0.98% of 360,000 active | AID 1347056, 2019;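 active means compounds whose plate-normalised and pattern-corrected inhibition of the luciferase reporter signal at the single screening dose is 50% or more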
# TRPM1 prom inh: inhibitors of MITF-dependent TRPM1 promoter reporter, primary screen, cell-based, SK-MEL-5, single point, luciferase; SK-MEL-5 TRPM1 promoter luciferase, 24 h; inhibition, % at 12.5 µM; 0.83% of 330,000 active; AID 488899, 2010;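 active means mean inhibition across replicates of 60% or more, whatever share of single replicates reaches that level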
# LMP1 NFkB inh: EBV LMP1-driven NF-kappaB luciferase reporter inhibitors, primary screen, cell-based, luminescence, single point | LMP1-induced NF-kappaB luciferase reporter cells | inhibition, % at 12.5 µM | 0.69% of 350,000 active; in the data active means inhibition above about 41%;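 further: 0% = neutral control wells and 100% = reference inhibitor control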
# TWEAK-Fn14 inh: inhibitors of TWEAK-Fn14 signaling, primary screen, luciferase reporter cells, uHTS. TWEAK-stimulated Fn14 reporter cells, luciferase luminescence, 8 h. 2% of 360,000 active. AID 1159606, 2016. inhibition, % at 10 µM; in the data active means inhibition above about 50%
# Peg3 promoter: Peg3 promoter-driven luciferase inhibitors, primary screen, cell-based, HeLa, luciferase luminescence | 1.7% of 360,000 active | HeLa PEG-Prom luciferase reporter, overnight | inhibition, % at 20 µM;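 active means inhibition of at least 50% at 20 µM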
# The depositor's hits bear a star; ? = inconclusive; · = no result shown.
SMILES,Shn3 inh set2,TROY signal inh,TRPM1 prom inh,LMP1 NFkB inh,TWEAK-Fn14 inh,Peg3 promoter
O=C(Nc1ccccc1)c1ccc2c(c1)OCCO2,-35,-64,-54,-8,-3,-199
O=S(=O)(Nc1ccc2c(c1)OCCO2)c1cccc(F)c1,20,40,9,8,52*,9
C=CCN(c1ccccc1)S(=O)(=O)c1cccc(C(=O)NC2CCN(Cc3ccccc3)CC2)c1,23,23,19,21,24,33
COC(=O)c1c(NC(=O)CCNCc2ccco2)sc2c1CCC2,5,1,-1,-5,-31,5
Cc1c(C(=O)Nc2ccc3c(c2)OCCO3)cnn1C,-30,73*,4,31,91*,13
Cc1ccc(/C=C2/CNC/C(=C/c3ccc(C)cc3)C2=O)cc1,-17,38,91*,80*,104*,105*
Cc1nnc(SC(C)C(=O)Nc2ccc3ccccc3c2)n1C (centres undefined),2,6,12,0,0,-3
CCCC(=O)N(C1CC(C)C(C#N)(C#N)C1(C#N)C#N)N(C)C (centres undefined),97*,28,83*,28,5,107*
COc1ccc(S(=O)(=O)c2cnc3ccccc3n2)cc1,31,-1,10,2,42,22
COc1cccc(NC(=O)C2CCCO2)c1 (centres undefined),-9,1,1,-1,-4,-23
Cc1ccc2nc(-c3ccc(NC(=O)COC(=O)c4cncc(Br)c4)cc3)sc2c1,17,26,10,18,47,-99
CC1(C)CC(=O)C(C=NCCCO)=C(O)C1,2,-3,3,-3,81*,8
Cc1nc2ccccc2c(=O)n1NC(=O)COc1ccccc1,-1,-16,1,-2,-2,14
Cc1nccn1CC(O)Cn1c2ccccc2c2ccccc21 (centres undefined),11,·,-9,2,84*,4
CC1CCCCC12NC(=O)N(CC(=O)N1CCc3ccccc3C1)C2=O (centres undefined),-2,-28,-6,-10,2,-10
CC(C)N1CCc2c(sc(NC(=O)c3ccc([N+](=O)[O-])o3)c2C(N)=O)C1,-62,7,94*,2,-5,104*
COc1ccc(C2c3ccc(O)cc3Oc3ncn(Cc4ccco4)c(=N)c32)cc1 (centres undefined),-2,-3,7,-6,-20,7
Cc1ccc(CNc2nc3ccccc3s2)s1,18,41,5,25,80*,-25
CCOc1ccccc1NC(=O)CSc1nc2ccccc2c(=O)n1CC1CCCO1 (centres undefined),2,-7,11,-9,7,13
CC1Cc2ccccc2N1c1ncnc2nc[nH]c12 (centres undefined),-7,30,-10,1,60*,-53
Cc1ccc(S(=O)(=O)NCCC(=O)OCC(=O)N2CCCC2=O)cc1C,4,-9,-9,0,-6,0
OCCCNc1ncnc2sc3c(c12)CCN(Cc1ccccc1)C3,-3,36,-2,-4,69*,10
Cc1cc(C)cc(NC(=O)CCc2c(C)nn(-c3ccc(N4CCCCC4)nn3)c2C)c1,-93,-46,-76,-34,-18,-180
Cc1ccc(OCC(=O)Nc2cccc(-c3nnc(-c4ccccc4)o3)c2)c(C)c1,-11,-30,-27,8,14,-23
CCCNC(=O)C1CC(c2ccccc2C(F)(F)F)=NO1 (centres undefined),5,-15,5,-11,2,0
SMILES,Shn3 inh set2,TROY signal inh,TRPM1 prom inh,LMP1 NFkB inh,TWEAK-Fn14 inh,Peg3 promoter
c1csc(CNc2ccn3nc(-c4ccc(OCCN5CCOCC5)cc4)cc3n2)c1,-24,-1,·,·,23,-21
O=C(CC1(O)C(=O)N(CCc2ccccc2)c2ccccc21)c1ccco1 (centres undefined),-9,·,9,0,86*,-18
CCOC(=O)N1CCC(N2C(=O)c3ccccc3C2Nc2cc(OC)c(OC)c(OC)c2)CC1 (centres undefined),8,9,6,7,-2,10
COC(=O)c1ccc(CNC(=O)c2ccc(NS(=O)(=O)c3ccc4[nH]c(=O)[nH]c4c3)cc2)cc1,6,-22,-5,8,-23,5
COc1ccc(Nc2oc(COc3ccc(Cl)cc3)nc2C#N)cc1,19,32,27,46*,88*,47
COc1cc([N+](=O)[O-])ccc1NC(=O)CC1SC(=Nc2ccc(F)cc2)N(CCC2=CCCCC2)C1=O (centres undefined),81,-1,37,28,60*,-12
CN1C=C/C(=C\c2cc[n+](C)c3ccccc23)c2ccccc21,69,1,77*,35,28,11
CC1CCCC(NC(=O)COC(=O)CCC(=O)c2cccs2)C1C (centres undefined),-7,-14,6,57*,-2,-4
COc1ccc(C)cc1NC(=O)C1CCCN1S(=O)(=O)c1ccccc1F (centres undefined),-27,25,6,3,-8,0
Cc1cc(NCCCCCCCNc2cc(C)nc3cc([N+](=O)[O-])ccc23)c2ccc([N+](=O)[O-])cc2n1,86*,34,?,79*,77*,102*
Cc1ccc(NC(=O)C2CC(=O)N(Cc3ccco3)C2)cc1 (centres undefined),-5,-25,7,-7,8,10
CCN(CC)c1nc(Oc2ccc(C(=O)NN)cc2)nc(Oc2ccc(C(=O)NN)cc2)n1,-8,53*,-10,4,-25,-3
Cc1ccccc1NC(=O)COC(=O)c1ccc(S(C)(=O)=O)c([N+](=O)[O-])c1,0,1,19,6,33,89*
CC(C)Oc1ccc(C(=O)Nc2nc3ccccc3[nH]2)cc1,47,82*,80*,70*,98*,37
N=c1c(-c2nc3ccccc3[nH]2)cc(C(=O)c2cccs2)nn1-c1ccccc1,-14,-14,7,42*,-25,6
COc1ccc(C2=C(C)C(N3CCN(C(=O)c4ccco4)CC3)=NS2(=O)=O)cc1,-16,-6,-3,-1,1,15
Cc1ccc(C(=O)NC(=S)Nc2cccnc2Cl)cc1,-52,44,-151,-21,73*,-380
CCOc1ccc(Cn2c(=O)oc3ccccc32)cc1,2,-3,-4,1,-3,17
CCC(=O)Nc1ccc(N2CCN(C(=O)c3cccs3)CC2)cc1,14,-3,21,16,-4,-2
COc1ccc(Cc2nc3c4c(ncn3n2)Oc2c(ccc3ccccc23)C4c2ccc(OC)c(OC)c2)cc1 (centres undefined),23,6,1,-9,-8,22
